Data taken from ChEMBL document CHEMBL1157539, “Thousands of chemical starting points for antimalarial lead identification” (Nature, 2010).

Each compound was assayed on Plasmodium falciparum (assay: GSK_TCMDC: Inhibition of Plasmodium falciparum Dd2 in whole red blood cells, using parasite LDH activity as an index of growth. Test compounds present at 2uM).
Format: functional

SMILES | Inhibition [%]
CC(C)[C@H](NC(=O)c1ccc(O)c(-c2cccc(C(F)(F)F)c2)c1)C(=O)NCCN1CCCCC1 | 29
COc1cc(NC(=O)/C=C/c2cccc3cc[nH]c23)ccc1OCCN(C(C)C)C(C)C.Cl | 51
NCc1ccc(CNCc2ccc(-c3ccc(-c4nc5cc(F)ccc5[nH]4)cc3)cc2)cc1.O=C(O)C(F)(F)F | 99
CC(C)CCNC(=N)Nc1ccc(OCCCOc2ccc(NC(=N)NCCC(C)C)cc2)cc1 | 95
O=C(O)C(F)(F)F.c1ccc(CNCc2ccc(-c3cccc(-c4nc5ccccc5[nH]4)c3)cc2)cc1 | 78
O=C(Cc1ccccc1)NC(c1ccccc1)c1ccc2cccnc2c1O (stereo not drawn) | 61
Fc1ccc2[nH]c(-c3cccc(-c4cccc(CNCC5CCCO5)c4)c3)nc2c1.O=C(O)C(F)(F)F (stereo not drawn) | 94
COc1ccc(O)c(C(=O)c2cc(C#N)c(=O)n(-c3ccc(Oc4ccccc4)cc3)c2)c1 | 20
O=C(NCCN1CCC(NC(=O)c2ccc(-c3ccccn3)s2)CC1)c1ccc(Cl)c(Cl)c1.O=C(O)C(F)(F)F | 48
N#CC1(c2ccccc2)CCN(c2nc(NCCCN3CCCC3=O)nc(N3CCCC4CCCCC43)n2)CC1 (stereo not drawn) | 92
O=C(/C=C/c1ccc(Cl)c(Cl)c1)NCCCCCCN1CCCN(C(=O)Nc2ccc(Cl)c(Cl)c2)CC1 | 8
CCC(=O)NC(c1ccco1)c1cc(Cl)c2cccnc2c1O (stereo not drawn) | 74
Cl.c1ccc2cc(CNCCCN3CCN(CCCNCc4ccc5ccccc5c4)CC3)ccc2c1 | 65
